Where “and” joins values, the source holds several entries; their conditions need not be identical. Equal entries are not always repeated. Inconclusive results are not listed. Calls of active or inactive are those of the source. The call rests on the fitted dose curve; in most records, active means well fitted curve in the direction sought with a large enough effect; inconclusive means small, poorly fitted or top-dose-only effect, or another doubt; inactive means no such curve, though single readings can be large; an effect the other way counts as inactive or inconclusive.
Assays:
[1] = target: Cellular tumor antigen p53 (Homo sapiens) (UniProt P04637); assay: Primary qHTS for small molecule compounds that upregulate eGFP-tagged delta133p53alpha (in N-terminal) cells. (AID 2060322); conditions: NCI-H358 eGFP-delta133p53alpha fluorescence, 24 h; activation: stronger effect = higher value;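 further: series mostly up to about 56 µM; 0% = DMSO vehicle and 100% = reference activator; nearly all actives have a fitted effect of over 75% in size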
Procedure, shortened: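 NCI-H358 cells pre-induced 24 h with 10 ng/ml doxycycline to express N-terminal eGFP-delta133p53alpha, then dosed 24 h at 37C without doxycycline; fixed, Hoechst-stained, GFP intensity by laser scanning cytometry, normalized to DMSO (0%) and 57.5 uM 5-azacytidine (100%).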

[2] = target: Aldehyde dehydrogenase, mitochondrial (Homo sapiens) (UniProt P05091); assay: qHTS for Inhibitors of the Aldehyde Dehydrogenase Family (ALDH2) Primary screen (AID 2061308);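 further: plate controls were vehicle for no effect and reference inhibitor for full effect; nearly all actives have a fitted effect of over 55% in size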
[3] = target: Retinaldehyde dehydrogenase 3 (Homo sapiens) (UniProt P47895); assay: qHTS for Inhibitors of the Aldehyde Dehydrogenase Family (ALDH1A3) Primary screen (AID 2061315);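 further: plate controls were DMSO vehicle for no effect and reference inhibitor for full effect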

Chain of Cellular tumor antigen p53 (Homo sapiens) (P04637 whole entry, looked up): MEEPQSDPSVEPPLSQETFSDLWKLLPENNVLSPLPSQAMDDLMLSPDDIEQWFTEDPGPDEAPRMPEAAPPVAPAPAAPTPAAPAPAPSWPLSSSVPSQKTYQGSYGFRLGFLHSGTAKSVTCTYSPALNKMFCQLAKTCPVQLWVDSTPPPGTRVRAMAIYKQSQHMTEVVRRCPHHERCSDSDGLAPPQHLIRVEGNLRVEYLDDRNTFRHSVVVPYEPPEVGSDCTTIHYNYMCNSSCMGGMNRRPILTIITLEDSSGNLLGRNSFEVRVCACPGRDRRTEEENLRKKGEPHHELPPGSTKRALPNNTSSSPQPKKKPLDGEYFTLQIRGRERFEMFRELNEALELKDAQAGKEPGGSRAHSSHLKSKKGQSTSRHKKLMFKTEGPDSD

C=C1C(=O)O[C@@H]2CC(C)=C([C@@H](C)CCCO)[C@@H](OC(=O)C(C)C)[C@H]12
inactive: activation [1] 14.3% | Potency [2] | Potency [3]

CC1=CCC2C(C)(C)CCC[C@]2(C)[C@@]12CC[C@](C)(CC(=O)O)O2 (stereo not given in full)
inactive: activation [1] 27.5% | Potency [2] | Potency [3]

C=C1CC[C@@]2(OC1)O[C@H]1CC3[C@@H]4CC=C5C[C@H](O[C@H]6OC[C@@H](O)C(O)[C@@H]6O[C@@H]6O[C@@H](C)[C@H](O)[C@@H](O[C@@H]7O[C@H](CO)[C@@H](O)[C@H](O)[C@H]7O)[C@H]6O)C[C@@H](O)[C@]5(C)C4CC[C@]3(C)[C@H]1[C@@H]2C (stereo not given in full)
inactive: activation [1] -6.25% | Potency [2] | Potency [3]

C=C1CCC2[C@](C)(CCC[C@]2(C)C(=O)O)[C@H]1CC/C(C)=C/C(=O)OC (stereo not given in full)
inactive: activation [1] 17.9% | Potency [2] | Potency [3]

CCNC1(C(N)=O)CN(c2nc(C)nc3c(-c4ccc(Cl)cc4)c(-c4ccccc4Cl)nn23)C1
inactive: activation [1] -0.333% | Potency [2] | Potency [3]

CCC(O)(C(=O)OCc1ccccc1NC(=O)CCC(=O)O)C(C)O (stereo not given)
inactive: activation [1] 4.58% | Potency [2] | Potency [3]

CNC(=O)c1ccccc1Sc1ccc2c(/C=C/c3ccccn3)n[nH]c2c1
inactive: activation [1] -18.6% and -9.82% | Potency [2] | Potency [3]

C=CC/C=C\C/C=C\CCCCCCCc1cccc(O)c1C(=O)O
inactive: activation [1] 8.04% | Potency [2] | Potency [3]

CCN(Cc1cccnc1)C(=O)CN(c1ccc(OC)nc1)S(=O)(=O)c1ccccc1C
inactive: activation [1] -3% | Potency [2] | Potency [3]

CC(C)=CC1C[C@](C)(O)[C@@H]2[C@H]3CCC4[C@@]5(C)CC[C@H](O[C@@H]6OC[C@H](O)[C@H](O[C@@H]7O[C@H](CO[C@@H]8O[C@H](CO)[C@@H](O)[C@H](O)[C@H]8O)[C@@H](O)[C@H](O)[C@H]7O)[C@H]6O[C@@H]6O[C@@H](C)[C@H](O)[C@@H](O)[C@H]6O)C(C)(C)[C@@H]5CC[C@@]4(C)[C@@]34CO[C@@]2(C4)O1 (stereo not given in full)
inactive: activation [1] -4.46% | Potency [2] | Potency [3]

CC1(C)NC2N(C1=O)c1ccccc1C2(O)CC(C(=O)O)n1cnc2ccccc2c1=O (stereo not given)
inactive: activation [1] -9.16% | Potency [2] | Potency [3]

COC(=O)C1(O)C(OC(C)=O)CCC2C3(CC(c4ccoc4)OC3=O)C(C)=CCC21C(=O)OC (stereo not given)
inactive: activation [1] 9.82% | Potency [2] | Potency [3]

O=C(O[C@H]1[C@@H]2C=CO[C@@H](O[C@@H]3O[C@H](CO)[C@@H](O)[C@H](O)[C@H]3O)[C@@H]2[C@@]2(CO)O[C@@H]12)c1ccccc1
inactive: activation [1] 10.7% | Potency [2] | Potency [3]

CC1(C)CC[C@]2(C(=O)OC3OC(CO)C(O)C(O)C3O)CC[C@]3(C)C(=CCC4[C@@]5(C)CC[C@H](OC6OC(C(=O)O)C(O)C(OC7OC(CO)C(O)C(O)C7O)C6O)C(C)(C)C5CC[C@]43C)C2C1 (stereo not given in full)
inactive: activation [1] -22.1% | Potency [2] | Potency [3]

CC1(CO)CC2C(O)C(=O)C3(CO)CC3(C)C2C1 (stereo not given)
inactive: activation [1] -2.29% | Potency [2] | Potency [3]

CC1CCC23COC(=O)C2=CC(O)CC3C1(C)CCC1=CC(=O)OC1O (stereo not given)
inactive: activation [1] 0.763% | Potency [2] | Potency [3]

CC(C)=CCC[C@](C)(O[C@@H]1O[C@H](CO[C@@H]2OC[C@@H](O)[C@H](O)[C@H]2O)[C@@H](O)[C@H](O)[C@H]1O)[C@H]1CC[C@]2(C)[C@@H]1[C@H](O)C[C@@H]1[C@@]3(C)CC[C@H](O[C@@H]4O[C@H](CO)[C@@H](O)[C@H](O)[C@H]4O[C@@H]4O[C@H](CO)[C@@H](O)[C@H](O)[C@H]4O)C(C)(C)[C@@H]3CC[C@]12C
inactive: activation [1] -8.33% | Potency [2] | Potency [3]

CC1=C2C[C@@]3(C)[C@@H](CCC[C@@H]3C)C[C@@]2(O)OC1=O
inactive: activation [1] -4.46% | Potency [2] | Potency [3]

CC(=O)O[C@H](C[C@@H](C)[C@H]1C(=O)[C@H](O)[C@@]2(C)[C@@H]3CCC4C(C)(C)[C@@H](O[C@@H]5OC[C@H](O)[C@H](O)[C@H]5O)CC[C@@]45C[C@@]35CC[C@]12C)[C@@H]1OC1(C)C (stereo not given in full)
inactive: activation [1] 8.04% | Potency [2] | Potency [3]

CC1=CC23[C@H](C=C(C(=O)O)[C@@H]2COC(=O)[C@]3(O)CO)[C@@H]1C (stereo not given in full)
inactive: activation [1] -6.87% | Potency [2] | Potency [3]

Reference: PubChem BioAssay (NCATS)
